Compounds without any hit were thinned out: in the full panel of roughly 79,000, 15% have a hit. Calls of active or inactive are those of the source. No stated cut-off is given here; in the data, active means growth inhibition above about 70%; inactive means the rest.
Legend:
[1] = NCI Yeast Anticancer Drug Screen. Data for the rad50 strain (AID 155);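 further: 0% = growth of vehicle-only cultures of the same strain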; details: S. cerevisiae rad50 strain growth inhibition; at 50.0 µM; stronger effect = higher value
How it was run: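 DNA repair mutant yeast, compound exposure, growth read-out; inhibition is taken relative to vehicle.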

[2] = NCI Yeast Anticancer Drug Screen. Data for the mec2-1 strain (AID 157); details: S. cerevisiae mec2-1 strain, at 50.0 µM, stronger effect = higher value
How it was run: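 Readout is yeast growth inhibition, normalised to vehicle-treated controls, in the mec2-1 strain exposed to compound.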

[3] = NCI Yeast Anticancer Drug Screen. Data for the sgs1 mgt1 strain (AID 161);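 further: 0% = growth of cultures given vehicle only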; details: S. cerevisiae sgs1 mgt1 strain, at 50.0 µM, stronger effect = higher value
How it was run: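 Yeast cells carrying a defined DNA-repair defect were exposed to test compounds. Growth inhibition was measured relative to vehicle-treated controls.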

[4] = NCI Yeast Anticancer Drug Screen. Data for the cln2 rad14 strain (AID 165);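 further: 0% = growth equal to vehicle treated cultures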; details: S. cerevisiae cln2 rad14 strain, at 50.0 µM, stronger effect = higher value
How it was run: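 Relative to vehicle controls, growth inhibition of compound-treated cln2 rad14 yeast was recorded.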

[5] = NCI Yeast Anticancer Drug Screen. Data for the bub3 strain (AID 167); details: S. cerevisiae bub3 mutant strain, at 50.0 µM, stronger effect = higher value
How it was run: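 In this screen, a yeast mutant lacking normal mitotic checkpoint function is challenged with compound. Relative growth versus vehicle gives the inhibition value.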

[6] = NCI Yeast Anticancer Drug Screen. Data for the mlh1 rad18 strain (AID 175); details: S. cerevisiae mlh1 rad18 strain growth inhibition; at 50.0 µM; stronger effect = higher value
How it was run: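 Test agents were incubated with a yeast strain of defined genotype (DNA damage repair defect). Inhibition of growth was derived by comparison with vehicle-exposed cultures.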

Measured: growth inhibition

COc1cc(/C=C/c2ccnc3ccccc23)ccc1N(C)C
inactive: [1] 4.7% | [2] 24.8% | [3] 15.6% | [4] -32.3% | [5] 29.8% | [6] 24.7%

N#Cc1ccc(/C=C2\Cc3ccccc3C2=O)cc1
inactive: [1] -30.6% | [2] -29.7% | [3] -35% | [4] 9.5% | [5] -18.8% | [6] 3.5%

O=c1[nH]cc(CS)c(=O)[nH]1
inactive: [1] 28.4% | [2] 0.85% | [3] -7.95% | [4] 34% | [5] 51% | [6] 14.5%

ClC1CC[N-]CC1.ClC1CC[N-]CC1.O=C(O)CC(=O)O.[Pt+2]
inactive: [1] 53.2% | [2] 55.4% | [3] 68.5% | [4] -23.4% | [5] 23.4% | [6] 45.5%

N#CCCC1(CCC#N)CCCCCCCCC(CCC#N)(CCC#N)C(=O)C1=O
inactive: [1] -8.7% | [2] -7.2% | [3] -5.15% | [4] 6.65% | [5] 2.4% | [6] 14.7%

COc1cc(C(C)c2cc3c(cc2O)OCO3)cc(OC)c1OC (stereo not drawn)
inactive: [1] -31.2% | [2] -26.1% | [3] -15.6% | [4] 8.5% | [5] 26.8% | [6] -16.4%

COc1ccc(/C=C2\N=C(c3ccc(Cl)cc3)OC2=O)cc1Br
inactive: [1] 10.2% | [2] -2.15% | [3] 21.5% | [4] 5% | [5] 12.8% | [6] 17.3%

COc1cc([C@@H]2OCC3C(c4ccc5c(c4)OCO5)OCC32)cc(OC)c1OC (stereo partly drawn)
inactive: [1] 9.9% | [2] -17.2% | [3] 24.2% | [4] 28.6% | [5] 43.4% | [6] 18.4%

CCOC(=O)C1CC1C#N (stereo not drawn)
inactive: [1] 3.4% | [2] -11.9% | [3] 9% | [4] 13.9% | [5] 9.95% | [6] 7.75%

O=C(O)C1CC1(c1ccccc1)c1ccccc1 (stereo not drawn)
inactive: [1] 18.6% | [2] 4.65% | [3] -1.05% | [4] -24.8% | [5] -12.2% | [6] 15.8%

CC1C(=O)OC(C)(C)C1(C)C (stereo not drawn)
inactive: [1] 22.4% | [2] -16.3% | [3] 4.75% | [4] -41.6% | [5] 0.2% | [6] -10.4%

Cc1cc(C)n(-c2nc(-n3nc(C)cc3C)nc(-n3nc(C)cc3C)n2)n1
inactive: [1] -34.2% | [2] -32.2% | [3] -1.7% | [4] -20.6% | [5] -21.1% | [6] -41.5%

CC(=O)N(C)c1ccc(NC(=S)NC(=O)c2cccc([N+](=O)[O-])c2)cc1
inactive: [1] 3.55% | [2] 21.6% | [3] 6.9% | [4] -4.15% | [5] 27.5% | [6] 7.05%

COCC(C)OC(=O)c1ccccc1Cl (stereo not drawn)
inactive: [1] 7.65% | [2] 10.3% | [3] 5.95% | [4] 2.65% | [5] 21.1% | [6] 24.3%

O=C(CN1CCOCC1)NC(=O)c1ccccc1
inactive: [1] -3.6% | [2] -3.6% | [3] 6.25% | [4] 1.5% | [5] -0.1% | [6] -10.7%

CC(=O)O[C@H]1CSC[C@@H](OC(C)=O)C1[N+](=O)[O-] (stereo partly drawn)
inactive: [1] 37.5% | [2] 25.4% | [3] 17.7% | [4] 43.2% | [5] 18.8% | [6] 47.1%

CSC(SC)C(OC(C)=O)C(OC(C)=O)C(OC(C)=O)C(COC(C)=O)OC(C)=O (stereo not drawn)
inactive: [1] -11.7% | [2] 11.4% | [3] 3.15% | [4] -30.9% | [5] 2.3% | [6] 3.85%

CCCCCCCCCC(=O)OC
inactive: [1] -24.1% | [2] -16.9% | [3] 8.4% | [4] -12.8% | [5] -0.25% | [6] 6.2%

COc1cc2c(cc1OC)C(c1ccc(N=Cc3ccc(N(C)C)cc3)cc1)N(C(=S)Nc1cc(Cl)ccc1Cl)CC2 (stereo not drawn)
inactive: [1] 35.5% | [2] 5.15% | [3] 40.7% | [4] 21.7% | [5] 24.1% | [6] 26.9%

CN1C(c2ccccc2)NC(=O)C12CCN(CCCC(=O)c1ccccc1)CC2 (stereo not drawn)
inactive: [1] 63.5% | [2] 39.7% | [3] 53.2% | [4] 19.5% | [5] 17.9% | [6] 45.2%

N#CCCN1CCCC1=O
inactive: [1] -11.8% | [2] -7.55% | [3] -12.5% | [4] -22.4% | [5] 6% | [6] 6.15%

CC(=O)CC(=O)N1CCCCCC1
inactive: [1] -0.65% | [2] -16.9% | [3] 0.5% | [4] 11.8% | [5] -13.3% | [6] 25.1%

N#CC(NCc1ccccc1)c1ccccc1 (stereo not drawn)
inactive: [1] 67.7% | [2] 43% | [3] 14.3% | [4] -17.1% | [5] 22.2% | [6] 19.8%

CSCCC(NC(=O)CCCOc1ccc(Cl)cc1C)C(=O)O (stereo not drawn)
inactive: [1] 1.8% | [2] -12% | [3] 3.85% | [4] -29.9% | [5] -0.9% | [6] -5.25%

CCCCC(=O)N/N=C\c1cc(Cl)ccc1[N+](=O)[O-]
inactive: [1] 17.6% | [2] 1.6% | [3] -6.65% | [4] 33.2% | [5] 7.7% | [6] 1.05%

O=C1OC(c2ccccc2)=CC1(Cc1ccccc1)Cc1ccccc1
inactive: [1] 0.2% | [2] -25.4% | [3] 4.35% | [4] -35.2% | [5] 2.6% | [6] -5.15%

C[C@@H]1CC[C@]2(C)C3(C)CC[C@]2(OC3=O)[C@@]12CC(c1ccoc1)OC2=O (stereo partly drawn)
inactive: [1] -5.9% | [2] -13.8% | [3] -9.35% | [4] -7.45% | [5] -5.45% | [6] -42.3%

CC(O)c1ccc(C(O)/C(=N\NC(=O)c2ccncc2)c2nc3ccc([N+](=O)[O-])cc3[nH]c2=O)cc1 (stereo not drawn)
inactive: [1] -5.95% | [2] -10.2% | [3] 15.2% | [4] -60.7% | [5] -5.1% | [6] -2.25%

COC(=O)c1ccc(Cl)cc1
inactive: [1] 19.4% | [2] -3.2% | [3] -8.8% | [4] 14.3% | [5] 14.5% | [6] 2.45%

COC1OC(COS(=O)(=O)c2ccc(C)cc2)C(N(C)C(C)=O)C1OS(=O)(=O)c1ccc(C)cc1 (stereo not drawn)
inactive: [1] 8.65% | [2] -8.3% | [3] 16.6% | [4] -2.3% | [5] 2.3% | [6] 0.65%

CCOC(=O)C1C(c2ccc(Cl)cc2Cl)NC(c2ccc(C)cc2)C(C(=O)OC)S1(=O)=O (stereo not drawn)
inactive: [1] 13% | [2] -9.8% | [3] -8.85% | [4] 27.3% | [5] -5.1% | [6] 27.1%

COC(=O)c1ccc(Cl)nc1
inactive: [1] 0.85% | [2] -8.6% | [3] -9.7% | [4] -6.75% | [5] -11.1% | [6] -10.3%

Cc1cc2c(cc1C)-c1c(N)nc(N)nc1CC2
inactive: [1] 2.2% | [2] 9.95% | [3] -8.6% | [4] -29.2% | [5] -15% | [6] 12.7%

CCCCCCCC/C=C\CCCCCCCC(=O)O
inactive: [1] 10.1% | [2] -23.1% | [3] -2.2% | [4] -22.9% | [5] -27.1% | [6] -15.7%

O=C(c1ccc(Cl)cc1Cl)C(CS(=O)(=O)O)CS(=O)(=O)O
inactive: [1] -20.9% | [2] -27.2% | [3] -5.8% | [4] -49.4% | [5] -5.6% | [6] -1.1%

Cc1n[nH]c(=O)[nH]c1=O
inactive: [1] -25.2% | [2] -24.8% | [3] -2.7% | [4] 3.45% | [5] -0.85% | [6] 2.55%

COc1cc(CN=c2nc(N(C)C)ss2)cc(OC)c1OC
inactive: [1] -27.8% | [2] -11.2% | [3] 9.15% | [4] -3.35% | [5] -11.6% | [6] -4.35%

c1ccc(-c2n[nH]c3c2CCCc2ccccc2-3)cc1
inactive: [1] 4.7% | [2] -9.7% | [3] 7.35% | [4] -12% | [5] 3.3% | [6] 25.4%
